Results published in the supplement of paper PMC4466140.

Key:
Test in all cases: SPOT peptide array binding signal intensity (averaged, normalized) (arbitrary units (background-subtracted, floor 0; scale differs between SH3 domains)); higher = stronger binding of the SH3 domain to the peptide
AgAbp1 = molecular target: AgAbp1
How it was run: (§1)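 GST-fused SH3 domains from four yeast species were expressed in E. coli BL21(DE3), purified on glutathione Sepharose and incubated at 10 μg/ml overnight at 4°C in TBS-based blocking buffer on cellulose membranes carrying synthetic 15-mer peptides, with cysteines replaced by serines. Bound protein was detected with anti-GST antibody, an HRP anti-mouse secondary and luminol, then imaged and quantified with Genespotter. Binding signal is the normalized, background-subtracted spot intensity averaged over replicates, in arbitrary units that differ between domains.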

AgBbc1 = molecular target: AgBbc1
How it was run: as §1

AgBem1-D1 = molecular target: AgBem1-D1
How it was run: as §1

AgBzz1-D1 = molecular target: AgBzz1-D1
How it was run: as §1

AgBzz1-D2 = molecular target: AgBzz1-D2
How it was run: as §1

AgCyk3 = molecular target: AgCyk3
How it was run: as §1

AgFus1 = molecular target: AgFus1
How it was run: as §1

AgHof1 = molecular target: AgHof1
How it was run: as §1

AgHse1 = molecular target: AgHse1
How it was run: as §1

AgLsb1 = molecular target: AgLsb1
How it was run: as §1

AgLsb4 = molecular target: AgLsb4
How it was run: as §1

AgMyo5 = molecular target: AgMyo5
How it was run: as §1

AgNbp2 = molecular target: AgNbp2
How it was run: as §1

AgRvs167 = molecular target: AgRvs167
How it was run: as §1

AgSho1 = molecular target: AgSho1
How it was run: as §1

AgSla1-D1-D2 = molecular target: AgSla1-D1-D2
How it was run: as §1

AgSla1-D3 = molecular target: AgSla1-D3
How it was run: as §1

CaAbp1-D1 = molecular target: CaAbp1-D1
How it was run: as §1

CaAbp1-D2 = molecular target: CaAbp1-D2
How it was run: as §1

CaBbc1 = molecular target: CaBbc1
How it was run: as §1

CaBem1-D1 = molecular target: CaBem1-D1
How it was run: as §1

CaBzz1-D1 = molecular target: CaBzz1-D1
How it was run: as §1

CaBzz1-D2 = molecular target: CaBzz1-D2
How it was run: as §1

CaCyk3 = molecular target: CaCyk3
How it was run: as §1

CaFus1 = molecular target: CaFus1
How it was run: as §1

CaHof1 = molecular target: CaHof1
How it was run: as §1

CaHse1 = molecular target: CaHse1
How it was run: as §1

CaLsb1 = molecular target: CaLsb1
How it was run: as §1

CaLsb4 = molecular target: CaLsb4
How it was run: as §1

CaMyo5 = molecular target: CaMyo5
How it was run: as §1

CaNbp2 = molecular target: CaNbp2
How it was run: as §1

CaRvs167 = molecular target: CaRvs167
How it was run: as §1

CaRvs167-3 = molecular target: CaRvs167-3
How it was run: as §1

CaSho1 = molecular target: CaSho1
How it was run: as §1

CaSla1-D1-D2 = molecular target: CaSla1-D1-D2
How it was run: as §1

CaSla1-D3 = molecular target: CaSla1-D3
How it was run: as §1

ScAbp1 = molecular target: ScAbp1
How it was run: as §1

ScBbc1 = molecular target: ScBbc1
How it was run: as §1

ScBem1-D1 = molecular target: ScBem1-D1
How it was run: as §1

ScBzz1-D1 = molecular target: ScBzz1-D1
How it was run: as §1

ScBzz1-D2 = molecular target: ScBzz1-D2
How it was run: as §1

ScCyk3 = molecular target: ScCyk3
How it was run: as §1

ScFus1 = molecular target: ScFus1
How it was run: as §1

ScHof1 = molecular target: ScHof1
How it was run: as §1

ScHse1 = molecular target: ScHse1
How it was run: as §1

ScLsb1 = molecular target: ScLsb1
How it was run: as §1

ScLsb2 = molecular target: ScLsb2
How it was run: as §1

ScLsb3 = molecular target: ScLsb3
How it was run: as §1

ScLsb4 = molecular target: ScLsb4
How it was run: as §1

ScMyo3 = molecular target: ScMyo3
How it was run: as §1

ScMyo5 = molecular target: ScMyo5
How it was run: as §1

ScNbp2 = molecular target: ScNbp2
How it was run: as §1

ScPex13 = molecular target: ScPex13
How it was run: as §1

ScRvs167 = molecular target: ScRvs167
How it was run: as §1

ScSho1 = molecular target: ScSho1
How it was run: as §1

ScSla1-D1-D2 = molecular target: ScSla1-D1-D2
How it was run: as §1

ScSla1-D3 = molecular target: ScSla1-D3
How it was run: as §1

SpAbp1-D1 = molecular target: SpAbp1-D1
How it was run: as §1

SpBbc1 = molecular target: SpBbc1
How it was run: as §1

SpBzz1-D1 = molecular target: SpBzz1-D1
How it was run: as §1

SpBzz1-D2 = molecular target: SpBzz1-D2
How it was run: as §1

SpCyk3 = molecular target: SpCyk3
How it was run: as §1

SpHof1 = molecular target: SpHof1
How it was run: as §1

SpHof1-2 = molecular target: SpHof1-2
How it was run: as §1

SpHof1-3 = molecular target: SpHof1-3
How it was run: as §1

SpHse1 = molecular target: SpHse1
How it was run: as §1

SpLsb1 = molecular target: SpLsb1
How it was run: as §1

SpLsb4 = molecular target: SpLsb4
How it was run: as §1

SpMyo1 = molecular target: SpMyo1
How it was run: as §1

SpNbp2 = molecular target: SpNbp2
How it was run: as §1

SpPex13 = molecular target: SpPex13
How it was run: as §1

SpRvs167 = molecular target: SpRvs167
How it was run: as §1

SpSla1-D1-D2 = molecular target: SpSla1-D1-D2
How it was run: as §1

SpSla1-D3 = molecular target: SpSla1-D3
How it was run: as §1

Binder: FYNRTAFQLPGDARV
- SPOT peptide array binding signal intensity (AgAbp1): 1.5
- SPOT peptide array binding signal intensity (AgBbc1): 0.5
- SPOT peptide array binding signal intensity (AgBem1-D1): ≤ 0
- SPOT peptide array binding signal intensity (AgBzz1-D1): 39.5
- SPOT peptide array binding signal intensity (AgBzz1-D2): 39
- SPOT peptide array binding signal intensity (AgCyk3): 2
- SPOT peptide array binding signal intensity (AgFus1): 12
- SPOT peptide array binding signal intensity (AgHof1): 12.2
- SPOT peptide array binding signal intensity (AgHse1): 18
- SPOT peptide array binding signal intensity (AgLsb1): 1140
- SPOT peptide array binding signal intensity (AgLsb4): ≤ 0
- SPOT peptide array binding signal intensity (AgMyo5): 9.5
- SPOT peptide array binding signal intensity (AgNbp2): ≤ 0
- SPOT peptide array binding signal intensity (AgRvs167): 1.83
- SPOT peptide array binding signal intensity (AgSho1): ≤ 0
- SPOT peptide array binding signal intensity (AgSla1-D1-D2): 1
- SPOT peptide array binding signal intensity (AgSla1-D3): 1
- SPOT peptide array binding signal intensity (CaAbp1-D1): 7
- SPOT peptide array binding signal intensity (CaAbp1-D2): ≤ 0
- SPOT peptide array binding signal intensity (CaBbc1): 3
- SPOT peptide array binding signal intensity (CaBem1-D1): 16
- SPOT peptide array binding signal intensity (CaBzz1-D1): 37.5
- SPOT peptide array binding signal intensity (CaBzz1-D2): 30.5
- SPOT peptide array binding signal intensity (CaCyk3): 5
- SPOT peptide array binding signal intensity (CaFus1): 21.5
- SPOT peptide array binding signal intensity (CaHof1): 0.5
- SPOT peptide array binding signal intensity (CaHse1): 2
- SPOT peptide array binding signal intensity (CaLsb1): 410
- SPOT peptide array binding signal intensity (CaLsb4): ≤ 0
- SPOT peptide array binding signal intensity (CaMyo5): 13.5
- SPOT peptide array binding signal intensity (CaNbp2): 22
- SPOT peptide array binding signal intensity (CaRvs167): ≤ 0
- SPOT peptide array binding signal intensity (CaRvs167-3): 3.5
- SPOT peptide array binding signal intensity (CaSho1): 11.5
- SPOT peptide array binding signal intensity (CaSla1-D1-D2): ≤ 0
- SPOT peptide array binding signal intensity (CaSla1-D3): ≤ 0
- SPOT peptide array binding signal intensity (ScAbp1): 2.5
- SPOT peptide array binding signal intensity (ScBbc1): 3.5
- SPOT peptide array binding signal intensity (ScBem1-D1): 0.5
- SPOT peptide array binding signal intensity (ScBzz1-D1): 22
- SPOT peptide array binding signal intensity (ScBzz1-D2): 36
- SPOT peptide array binding signal intensity (ScCyk3): 20
- SPOT peptide array binding signal intensity (ScFus1): ≤ 0
- SPOT peptide array binding signal intensity (ScHof1): ≤ 0
- SPOT peptide array binding signal intensity (ScHse1): 61.5
- SPOT peptide array binding signal intensity (ScLsb1): 554
- SPOT peptide array binding signal intensity (ScLsb2): 843
- SPOT peptide array binding signal intensity (ScLsb3): ≤ 0
- SPOT peptide array binding signal intensity (ScLsb4): ≤ 0
- SPOT peptide array binding signal intensity (ScMyo3): 40
- SPOT peptide array binding signal intensity (ScMyo5): 12.5
- SPOT peptide array binding signal intensity (ScNbp2): ≤ 0
- SPOT peptide array binding signal intensity (ScPex13): ≤ 0
- SPOT peptide array binding signal intensity (ScRvs167): ≤ 0
- SPOT peptide array binding signal intensity (ScSho1): 1
- SPOT peptide array binding signal intensity (ScSla1-D1-D2): ≤ 0
- SPOT peptide array binding signal intensity (ScSla1-D3): 1
- SPOT peptide array binding signal intensity (SpAbp1-D1): ≤ 0
- SPOT peptide array binding signal intensity (SpBbc1): 0.5
- SPOT peptide array binding signal intensity (SpBzz1-D1): 86
- SPOT peptide array binding signal intensity (SpBzz1-D2): ≤ 0
- SPOT peptide array binding signal intensity (SpCyk3): 2
- SPOT peptide array binding signal intensity (SpHof1): 4
- SPOT peptide array binding signal intensity (SpHof1-2): 1.5
- SPOT peptide array binding signal intensity (SpHof1-3): 22.5
- SPOT peptide array binding signal intensity (SpHse1): 21.5
- SPOT peptide array binding signal intensity (SpLsb1): 216
- SPOT peptide array binding signal intensity (SpLsb4): ≤ 0
- SPOT peptide array binding signal intensity (SpMyo1): 17.5
- SPOT peptide array binding signal intensity (SpNbp2): 2.5
- SPOT peptide array binding signal intensity (SpPex13): 2
- SPOT peptide array binding signal intensity (SpRvs167): ≤ 0
- SPOT peptide array binding signal intensity (SpSla1-D1-D2): ≤ 0
- SPOT peptide array binding signal intensity (SpSla1-D3): 0.5

Binder: APKREAPKPPANTSP
- SPOT peptide array binding signal intensity (AgAbp1): 1
- SPOT peptide array binding signal intensity (AgBbc1): 112
- SPOT peptide array binding signal intensity (AgBem1-D1): 34
- SPOT peptide array binding signal intensity (AgBzz1-D1): 178
- SPOT peptide array binding signal intensity (AgBzz1-D2): 2.5
- SPOT peptide array binding signal intensity (AgCyk3): ≤ 0
- SPOT peptide array binding signal intensity (AgFus1): ≤ 0
- SPOT peptide array binding signal intensity (AgHof1): 6
- SPOT peptide array binding signal intensity (AgHse1): ≤ 0
- SPOT peptide array binding signal intensity (AgLsb1): 4.5
- SPOT peptide array binding signal intensity (AgLsb4): ≤ 0
- SPOT peptide array binding signal intensity (AgMyo5): 265
- SPOT peptide array binding signal intensity (AgNbp2): 382
- SPOT peptide array binding signal intensity (AgRvs167): ≤ 0
- SPOT peptide array binding signal intensity (AgSho1): ≤ 0
- SPOT peptide array binding signal intensity (AgSla1-D1-D2): ≤ 0
- SPOT peptide array binding signal intensity (AgSla1-D3): 8
- SPOT peptide array binding signal intensity (CaAbp1-D1): 6
- SPOT peptide array binding signal intensity (CaAbp1-D2): 11
- SPOT peptide array binding signal intensity (CaBbc1): 251
- SPOT peptide array binding signal intensity (CaBem1-D1): 14
- SPOT peptide array binding signal intensity (CaBzz1-D1): 2040
- SPOT peptide array binding signal intensity (CaBzz1-D2): 2090
- SPOT peptide array binding signal intensity (CaCyk3): ≤ 0
- SPOT peptide array binding signal intensity (CaFus1): 18
- SPOT peptide array binding signal intensity (CaHof1): ≤ 0
- SPOT peptide array binding signal intensity (CaHse1): 1.5
- SPOT peptide array binding signal intensity (CaLsb1): ≤ 0
- SPOT peptide array binding signal intensity (CaLsb4): ≤ 0
- SPOT peptide array binding signal intensity (CaMyo5): 1.75

Binder: VAPPPLPNRQLPNLD
- SPOT peptide array binding signal intensity (SpBzz1-D2): ≤ 0
- SPOT peptide array binding signal intensity (SpCyk3): 5
- SPOT peptide array binding signal intensity (SpHof1): ≤ 0
- SPOT peptide array binding signal intensity (SpHof1-2): 11.5
- SPOT peptide array binding signal intensity (SpHof1-3): 31
- SPOT peptide array binding signal intensity (SpHse1): 71.5
- SPOT peptide array binding signal intensity (SpLsb1): 1020
- SPOT peptide array binding signal intensity (SpLsb4): 5980
- SPOT peptide array binding signal intensity (SpMyo1): 461
- SPOT peptide array binding signal intensity (SpNbp2): ≤ 0
- SPOT peptide array binding signal intensity (SpPex13): ≤ 0
- SPOT peptide array binding signal intensity (SpRvs167): 3250
- SPOT peptide array binding signal intensity (SpSla1-D1-D2): ≤ 0
- SPOT peptide array binding signal intensity (SpSla1-D3): ≤ 0
